Test results from PubChem BioAssay AID2732 (Emory University Molecular Libraries Screening Center, 2010).
The campaign covered roughly 220,000 compounds. About 8,200 (3.7%) were called active.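 The calls were made as follows: active = compounds that reduced the stress-induced luciferase reporter signal by more than about 70% of percent inhibition (limit read from the data); inactive = the rest.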 Only a selection was taken, and actives are over-represented in it overall.

assay: inhibitors of CHOP promoter induction, primary screen, cell-based, unfolded protein response, luciferase reporter (AID 2732); conditions: CHO-K1 CHOP-promoter luciferase, tunicamycin-induced, 15-18 h; at 10 µM; stronger effect = higher value;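 also: 0% = tunicamycin plus vehicle and 100% = wells without tunicamycin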

Structure (SMILES)	inhibition
O=C(c1ccc(Cl)cc1)N1N=C(c2ccccn2)CC1(O)C(F)(F)F (configuration not stated)	6.12% (inactive)
O=C(Nc1ncc2c(n1)CC(c1ccco1)CC2=O)c1ccc(Cl)cc1 (configuration not stated)	33.8% (inactive)
CCn1cc(C(=O)NCC2COc3ccccc3O2)c2cc(OC)c(OC)cc2c1=O (configuration not stated)	19.1% (inactive)
CCOC(=O)/C=C/CN(C(=O)OC(C)(C)C)S(=O)(=O)N1CC=CC1	0.06% (inactive)
O=C(O)[C@@H]1CCCN1c1ncnc2sc3c(c12)CCC3	-1.98% (inactive)
Cc1cccc(Cn2c(N3CCN(c4ccccc4)CC3)nc3c2c(=O)n(C)c(=O)n3C)c1	40.4% (inactive)
Cc1ccc(C2=NN(C)c3nc4ccccc4n3C2)cc1	86.3% (active)
COc1cc(C2CC(=O)c3cnc(NC(C)=O)nc3C2)cc(OC)c1OC (configuration not stated)	30.2% (inactive)
O=C(Cn1nnc(N2CCCCC2)n1)c1ccc(Cl)c(Cl)c1	6.73% (inactive)
Cc1ccc(S(=O)(=O)NNC(=O)Nc2cccc3ccccc23)cc1	36.5% (inactive)
Cc1cc(NCc2cccnc2)no1	3.98% (inactive)
CCCc1nc2c(c(=O)c3ccccc3n2C)c(=O)n1-c1cc(C)cc(C)c1	-14.6% (inactive)
CCN(c1ccccc1)S(=O)(=O)c1ccc(C(=O)Nc2nccs2)cc1	31.6% (inactive)
Cc1ccc(-n2[nH]c(C)c(/C=N/N3C(=O)c4cccc5cccc(c45)C3=O)c2=O)cc1	36.5% (inactive)
Cc1ccc(N=C2NC(=O)/C(=C/C=C/c3ccco3)S2)cc1C	84.4% (active)
O=C(CCCN1C(=O)/C(=C/c2ccccc2)SC1=S)Nc1ccc(O)cc1	58.8% (inactive)
CCn1c(C(C)NC(=O)c2ccc(C)cc2)n[nH]c1=S (configuration not stated)	25.9% (inactive)
O=C(Nc1ccc(-c2csc(Nc3cccc(C(F)(F)F)c3)n2)cc1)c1cccc(C(F)(F)F)c1	21.4% (inactive)
O=c1c2ccccc2c(-c2ccc(F)cc2)nn1-c1ccc(C(F)(F)F)cc1	75.1% (active)
O=C(CSc1ncn[nH]1)Nc1nc(-c2cccc([N+](=O)[O-])c2)cs1	7.63% (inactive)
Oc1c(Br)cc(/C=N/NC(=S)NCC2CCCO2)cc1Br (configuration not stated)	22.4% (inactive)
COc1cccc(C(=O)Nc2nc3ccc(S(C)(=O)=O)cc3s2)c1	8.18% (inactive)
CC(=O)Oc1ccccc1C(=O)Nc1ncc([N+](=O)[O-])s1	72.1% (active)
O=C(CNc1ccc(F)cc1F)NC(=O)NCc1ccco1	10.8% (inactive)
O=C(Nc1ccccc1C(F)(F)F)N1CCCC1c1cccnc1 (configuration not stated)	4.33% (inactive)

Structure (SMILES)	inhibition
Cc1nn(Cc2ccccc2)c(C)c1C(=O)NCCN1C(=O)S/C(=C\c2ccc(F)cc2)C1=O	56.3% (inactive)
C/C(=N\NC(=O)CC(C)C)c1c(C(F)(F)F)[nH]n(-c2nc3ccccc3s2)c1=O	-21.3% (inactive)
O=C(CS(=O)(=O)c1ccc(C(F)(F)F)cn1)NNC(=O)c1ccccc1	3.02% (inactive)
COC(=O)CSc1ncnc2c1cnn2-c1ccc(C)cc1C	-4.08% (inactive)
O=C(Nc1ccccc1Cl)c1ccc2nsnc2c1	-20.7% (inactive)
CCOC(=O)C1=C(CN2CCc3ccccc32)NC(=O)NC1c1cccc([N+](=O)[O-])c1 (configuration not stated)	60.9% (inactive)
CC(=O)/C(=N\Nc1ccc(Cl)cc1Cl)Sc1cccc2cccnc12	93.6% (active)
O=C(NCc1ccc(F)cc1)C1CCC(CNc2c(N3CCOCC3)c(=O)c2=O)CC1 (configuration not stated)	-4.35% (inactive)
Cc1cccc(C(=O)Nc2ccccc2N2CCN(c3ccc(F)cc3)CC2)c1	30.4% (inactive)
CCCCCCn1c(CN2CCCC(C)C2)nc2c1c(=O)n(C)c(=O)n2C (configuration not stated)	97.9% (active)
NNC(=O)c1cccc(COCC(F)(F)C(F)F)c1	-3.75% (inactive)
Cc1ccc(/C=N/NC(=S)Nc2cccc(S(=O)(=O)N(C)C)c2)o1	36% (inactive)
O=C1OC(/C=C/c2ccccc2)=NC/1=C/c1ccco1	0.75% (inactive)
Cc1ccc(Cn2c(SCC(=O)N/N=C/c3ccccc3OCC(=O)O)nc3ccccc32)cc1	19.7% (inactive)
FC(F)(F)c1cccc(N/N=C/c2ccccc2)c1	69% (inactive)
Cc1ccc(NC(=O)NC(=O)N(C2CCCCC2)S(=O)(=O)c2ccccc2)cc1	84% (active)
Cc1nc(N)sc1N=Nc1c(C)n(C)n(-c2ccccc2)c1=O	4.59% (inactive)
COC(=O)c1cc(Cl)c(NC(=O)c2ccco2)cc1OC	-8.18% (inactive)
CCc1c(C)sc(NC(=O)/C=C/c2ccc3c(c2)OCO3)c1C(=O)OC	1.72% (inactive)
COc1ccc(/C=N/NC(=O)Cn2cc(C(F)(F)F)ccc2=O)cc1	-10.7% (inactive)
Cc1ccc(NC(=O)/C(=C/c2ccc([N+](=O)[O-])cc2)NC(=O)c2ccccc2)cc1	104% (active)
O=C(O)C(F)(F)C(NCc1ccccc1)c1ccccc1 (configuration not stated)	-11.7% (inactive)
Cc1nn(CC(=O)N/N=C/c2ccc(F)cc2)c(C)c1[N+](=O)[O-]	-4.46% (inactive)
CCCN(CCC)CC(O)COc1ccccc1C(=O)Nc1ccccc1 (configuration not stated)	16.4% (inactive)
Cc1cc(-c2nc(C)c(-c3nnc(SCC(=O)Nc4ccccc4)n3C)s2)no1	5.16% (inactive)

Structure (SMILES)	inhibition
CCC(C)NC(=O)c1c(N)n(/N=C/c2cccs2)c2nc3ccccc3nc12 (configuration not stated)	67.4% (inactive)
CCOC(=O)C1=C(CN2CCCCCC2)NC(=O)NC1c1cccc([N+](=O)[O-])c1 (configuration not stated)	-12.3% (inactive)
Cc1ccc(Nc2nc(CSc3nnnn3-c3ccccc3)cc(=O)[nH]2)cc1	81.8% (active)
CCOC(=O)/C(=C\c1ccc([N+](=O)[O-])cc1)C(=O)c1cc(C(C)=O)c(Nc2ccccc2)s1	112% (active)
OC(COc1ccc2c(c1)CCC2)CN1CCN(c2cccc(Cl)c2)CC1 (configuration not stated)	44.8% (inactive)
O=C(Nc1ccccc1)/C(=C/c1ccc([N+](=O)[O-])cc1)NC(=O)c1ccccc1	51.8% (inactive)
CCOC(=O)c1c(C)[nH]c2c1-c1ccccc1C(=O)C2=O	108% (active)
OC(c1nc2ccccc2[nH]1)C(O)C(O)C(O)c1nc2ccccc2[nH]1 (configuration not stated)	4.88% (inactive)
CN1CCN(c2ncc3c(n2)CC(c2ccccc2F)CC3=O)CC1 (configuration not stated)	15.3% (inactive)
O=C(CC(=O)Nc1ccc(Cl)c(Cl)c1)N/N=C/c1ccc(O)cc1	23.4% (inactive)
COc1c(O)cc2oc(-c3ccc(O)c(O)c3)cc(=O)c2c1O	-13.9% (inactive)
Cn1cccc1/C=C1\SC(=O)N(CC(=O)Nc2ccc(F)cc2)C1=O	72% (active)
CCC1C(C#N)=C(SC)NC2=C1C(=O)CC(C)(C)C2 (configuration not stated)	73.6% (active)
CCc1ccccc1NC(=O)/C(=C/c1ccccc1)c1ccccc1	84.8% (active)
COc1cccc(C(=O)n2ccc(-c3cccs3)n2)c1	17.3% (inactive)
CCC(=O)c1ccc(OCC(O)CN2CC(C)OC(C)C2)cc1 (configuration not stated)	-8.55% (inactive)
Cn1nc(C(F)(F)F)c(-c2ccc(F)cc2)c1NC(=O)CSCC(=O)O	-1.35% (inactive)
COc1ccc(C(=O)Nc2ccc(CN3CCOCC3)cc2)cc1	-29.9% (inactive)
COc1ccc(OCC(=O)Nc2nnc(-c3ccco3)s2)cc1	28.2% (inactive)
NC(N)=N/N=C/c1ccc(OCc2ccc(Cl)cc2Cl)cc1	108% (active)
Cc1ccc(C2=Nc3c(ccc4ccccc34)C(c3ccncc3)=NN2)cc1	64.5% (inactive)
COc1cccc(/C=N/NC(=O)c2cccc([N+](=O)[O-])c2)c1OS(=O)(=O)c1ccc(C)cc1	0.84% (inactive)
Cc1c(NC(=O)CN2C(=O)C(=O)N(Cc3ccccc3)C2=O)c(=O)n(-c2ccccc2)n1C	-4.43% (inactive)
O=[N+]([O-])c1ccc(N=Cc2c(O)ccc3ccccc23)cc1	28.1% (inactive)
COc1cccc(CNC(=O)Cc2csc(Nc3nc(=S)[nH]c4ccccc34)n2)c1	49.7% (inactive)

Structure (SMILES)	inhibition
CCCC(=O)Nc1nnc(-c2ccccc2)o1	0.67% (inactive)
O=C(NCCCn1ccnc1)C(=O)NCC1OCCN1S(=O)(=O)c1cc(F)ccc1F (configuration not stated)	19.4% (inactive)
O=c1[nH]c2ccccc2n2c(-c3ccccc3)nnc12	10.4% (inactive)
Cc1ccccc1NC(=O)C(C)c1ccc(-c2ccccc2)c(F)c1 (configuration not stated)	70.4% (active)
O=C(NCCN1CCN(Cc2ccccc2)CC1)c1cc2c(=O)[nH]c3ccccc3c2s1	21.6% (inactive)
Clc1cccc(N=C2NN=C(c3ccc4c(c3)OCCO4)CS2)c1	10.5% (inactive)
COc1cccc(OC)c1CN(C)C(=O)c1cnccc1C(F)(F)F	16.4% (inactive)
O=C(Nc1nc2c(F)cc(F)cc2s1)C1COc2ccccc2O1 (configuration not stated)	17.5% (inactive)
CC(C)(C)c1ccc(C(=O)NCCn2c(N)c(C#N)c3nc4ccccc4nc32)cc1	86.5% (active)
Cc1ccc(-c2nnn(CC(=O)N(Cc3ccco3)C(C(=O)NC(C)(C)C)c3ccncc3)n2)o1 (configuration not stated)	6.52% (inactive)
Cc1ccc(S(=O)(=O)/N=C(/Nc2ccc3[nH]c(=O)[nH]c3c2)c2ccccc2)cc1	-16.7% (inactive)
Cc1cc(=O)[nH]c(SCC(=O)Nc2ccc(Br)cc2)n1	28.6% (inactive)
CCOC(=O)c1sc(NC(=O)COc2ncnc3ccccc23)c(C(=O)OCC)c1C	43% (inactive)
C1=C(CCNc2ncnc3c2cnn3-c2ccccc2)CCCC1	88% (active)
C/C(=N\NC(=O)c1cc2c(s1)CCC(C)C2)c1cccnc1 (configuration not stated)	6.64% (inactive)
CCCCCCC(=O)N(O)C1CC(=O)N(c2ccccc2)C1=O (configuration not stated)	106% (active)
Cc1ccc(N2CCN(S(=O)(=O)c3ccc(F)cc3)CC2)c(C)c1	47.5% (inactive)
O=C(O)CSCC(=O)Nc1cccc(C(F)(F)F)c1	-3.97% (inactive)
Cc1cc(C)c2cc(CN(Cc3cccs3)Cc3nnnn3CC3CCCO3)c(=O)[nH]c2c1 (configuration not stated)	76% (active)
CC(=O)Nc1cccc(-c2cnc3ccccc3n2)c1	-21.7% (inactive)
N#C/C(=C\c1ccc(-c2cccc([N+](=O)[O-])c2)o1)C(=O)NCCN1CCOCC1	27.9% (inactive)
CCN(CC)CCCNC(=O)CCc1ccccc1	0.68% (inactive)
